Results: PubChem BioAssay (NCI)
About 83,000 compounds went through this panel and 20% of them were active in at least one assay; those are over-represented in the sample as a whole.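 How to read the values: 0–100, growth inhibition (40 = 60% inhibited); 0, no net growth; -100 to 0, cell death (-40 = 40% of starting cells died; -100 = all dead).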 Calls of active or inactive are those of the source. The calls were made as follows: active = growth percent below 10; inactive = the rest.

Columns and labels:
Assay in all cases: NCI-60 one-dose screen, 48 h (100 = growth as untreated, 0 = no growth, -100 = all killed)
[1] = test system: SR leukemia; details: 10 µM unless noted
[2] = test system: RPMI-8226 leukemia; details: 10 µM unless noted
[3] = test system: OVCAR-8 ovarian; details: 10 µM unless noted
[4] = test system: OVCAR-5 ovarian; details: 10 µM unless noted
[5] = test system: OVCAR-4 ovarian; details: 10 µM unless noted
[6] = test system: SK-OV-3 ovarian; details: 10 µM unless noted
[7] = test system: IGROV1 ovarian; details: 10 µM unless noted
[8] = test system: OVCAR-3 ovarian; details: 10 µM unless noted
[9] = test system: HS 578T breast; details: 10 µM
[10] = test system: NCI/ADR-RES ovarian; details: 10 µM unless noted

Measured: growth

CCOC(=O)c1sc2nc(-c3cc4ccccc4o3)cc(-c3ccc(Cl)cc3)c2c1N
inactive: [1] 71.6% | [2] 42.4% | [3] 112% | [4] 112% | [5] 101% | [6] 104% | [7] 81.2% | [8] 103% | [9] 91.9% | [10] 112%

Cn1nc(C(F)(F)F)cc1-c1cc(Cl)c(OCc2ccc(Cl)cc2)c(-c2ccc(Cl)c(C(F)(F)F)c2)c1O
active: [2] -21.8% | [6] -7.57% | [8] 7.63% | [9] -5.65% | [10] 1.22%
inactive: [1] 17.6% | [3] 14.5% | [4] 10.3% | [5] 17.2% | [7] 25.9%

Fc1[nH]nc2ccc([C@@H]3Nc4ccc5[nH]ncc5c4[C@H]4C5CCC(C5)[C@@H]34)cc12 (stereo not given in full)
inactive: [1] 42% | [2] 18.2% | [3] 40% | [4] 54.3% | [5] 54.6% | [6] 39.7% | [7] 43.1% | [9] 34.8% | [10] 15.2%
active: [8] 1.83%

Cc1ccc(S(=O)(=O)NC(CCC(=O)Nc2ccc(Cl)cc2)C(=O)Nc2ccc(Cl)cc2)cc1 (stereo not given)
inactive: [2] 13.5% | [3] 39.2% | [4] 67.8% | [5] 26.3% | [6] 26.2% | [7] 34.6% | [9] 29.8% | [10] 39.6%
active: [1] -18.2% | [8] 7.96%

CN(C)c1ccc(C(c2ccccc2)c2ccc(N(C)C)cc2)cc1
inactive: [1] 68.2% | [2] 57.4% | [3] 90.9% | [4] 94% | [5] 99.8% | [6] 106% | [7] 113% | [8] 94.9% | [9] 98.8% | [10] 85%

CC(C)[C@H](CN)NC[C@H](C)NS(=O)(=O)c1ccc(C(C)(C)C)cc1
inactive: [1] 110% | [2] 90.4% | [3] 97.5% | [4] 106% | [5] 87.5% | [6] 105% | [7] 97% | [8] 103% | [9] 87.9% | [10] 104%

CCN1CCN(Cc2ccc(NC(=O)c3nc4ccc5[nH]ncc5c4c4c3CCCC4)cc2C(F)(F)F)CC1
inactive: [4] 48.9% | [5] 22.6% | [6] 91.7% | [9] 84.8% | [10] 18.8%
active: [1] -29.2% | [2] -24.6% | [3] -59.3% | [7] -47.6% | [8] -70.5%

COC(=O)C1(C)COP(=O)(NC23CC4CC(CC(C4)C2)C3)OC1 (stereo not given)
inactive: [1] 114% | [2] 95.6% | [3] 107% | [4] 113% | [5] 97.7% | [6] 100% | [7] 106% | [8] 106% | [9] 102% | [10] 93.9%

CC(C)OC(=O)c1ccc([N+](=O)[O-])cc1
inactive: [1] 102% | [2] 98.5% | [3] 108% | [4] 112% | [5] 111% | [6] 107% | [7] 119% | [8] 117% | [9] 112% | [10] 104%

CCCCn1c(C)nc2ccc(Nc3nc(Cl)nc4nc[nH]c34)cc21
active: [9] 6.13%
inactive: [1] 42.5% | [2] 43.7% | [3] 78.2% | [4] 74.5% | [5] 68.4% | [6] 77% | [7] 68.2% | [8] 62.7% | [10] 101%

Nc1nc2ccc([C@@H]3Nc4ccc5[nH]ncc5c4[C@H]4[C@H]5CCC(C5)[C@H]43)cc2s1
inactive: [1] 51.1% | [2] 19.5% | [3] 37.5% | [4] 21.3% | [5] 14.4% | [7] 33.3% | [10] 17.4%
active: [6] -17.5% | [8] -6.66% | [9] 8.66%

COc1cccc2nc(Nc3cccc(NC(=O)c4cc(N5CCOCC5)cc(C(F)(F)F)c4)c3)ccc12
inactive: [1] 74.4% | [2] 31.9% | [3] 52.2% | [4] 97.5% | [5] 61.9% | [6] 88.9% | [7] 40.4% | [8] 78% | [9] 67% | [10] 59.7%

C=C(C)[C@@H]1CC[C@]2(C)[C@H](CC=C3[C@@H]4C[C@](C)(C(=O)N5CCN(C)CC5)CC[C@]4(C)CC[C@]32C)[C@@]1(C)CCC#N
inactive: [1] 39.4% | [2] 32% | [3] 74.7% | [4] 88.2% | [5] 62.9% | [6] 63.3% | [7] 76.4% | [8] 55.3% | [9] 81.4% | [10] 75.6%
